Data from PubChem BioAssay (Tox21).
Results filed as inconclusive are left out. Activity calls are given as the source filed them. Unless noted, calls come from the whole dose curve; as a rule, active = well fitted curve in the direction sought with a large enough effect in the repeat runs; inconclusive = weak or mixed curves; inactive = no such curve, though single readings can be large; an effect the other way counts as inactive or inconclusive.

How the values were obtained:
[1] = qHTS assay to identify small molecule agonists of the progesterone receptor (PR) signaling pathway - cell viability counter screen (AID 1346799; calls by dose curve; note: nearly all actives have a fitted effect of over 45% in size)
Method in brief: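 Cytotoxicity measured by CellTiter-Glo luminescence (30 min, RT) in the same wells as the PR beta-lactamase agonist read. Those HEK293T cells had 16 h compound treatment at 37 C in 2% charcoal-stripped FBS medium.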

[2] = qHTS assay to identify small molecule antagonists of the TGF-beta/Smad signaling pathway - cell viability counter screen (AID 1346824); note: nearly all actives have a fitted effect of over 50% in size
Method in brief: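 SBE-bla HEK 293T cells were plated overnight at 37 C, then given compounds in DMSO plus TGF-beta1 (added as 0.25 ng/mL solution) for 5 hr. After the bla read, CellTiter-Glo was added to the same wells and luminescence read after 30 min at room temperature.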

[3] = qHTS assay to identify small molecule agonists of the TGF-beta/Smad signaling pathway - cell viability counter screen (AID 1346829); note: top concentration of the series differs between compounds; nearly all actives have a fitted effect of over 45% in size
Method in brief: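 After overnight seating at 37 C and 5% CO2, reporter cells got compounds for 5 hr and FRET substrate for 2 hr; cell viability then came from CellTiter-Glo luminescence.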

[4] = qHTS assay to identify small molecule agonists of the TGF-beta/Smad signaling pathway (AID 1346859; active = well fitted activation curve with a large enough effect in the signal ratio in the repeat runs, not every such curve was filed as active; the % refers to the signal ratio; note: series mostly up to about 77 µM)
Method in brief: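 Fluorescence (ex 405 nm; em 460 and 530 nm) was read 2 h after LiveBLAzer FRET substrate at RT. The preceding compound treatment of overnight-plated SBE-bla HEK293T cells lasted 5 h at 37 C.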

[5] = target: Thyrotropin-releasing hormone receptor (Homo sapiens) (UniProt P34981); assay: qHTS assay to identify small molecule antagonists of the thyrotropin-releasing hormone receptor (TRHR) signaling pathway (AID 1346877; active = well fitted inhibition curve with a large enough effect in the repeat runs, not every such curve was filed as active; note: series mostly up to about 51 µM)
Thyrotropin-releasing hormone receptor (Homo sapiens), sequence (P34981 whole entry, looked up): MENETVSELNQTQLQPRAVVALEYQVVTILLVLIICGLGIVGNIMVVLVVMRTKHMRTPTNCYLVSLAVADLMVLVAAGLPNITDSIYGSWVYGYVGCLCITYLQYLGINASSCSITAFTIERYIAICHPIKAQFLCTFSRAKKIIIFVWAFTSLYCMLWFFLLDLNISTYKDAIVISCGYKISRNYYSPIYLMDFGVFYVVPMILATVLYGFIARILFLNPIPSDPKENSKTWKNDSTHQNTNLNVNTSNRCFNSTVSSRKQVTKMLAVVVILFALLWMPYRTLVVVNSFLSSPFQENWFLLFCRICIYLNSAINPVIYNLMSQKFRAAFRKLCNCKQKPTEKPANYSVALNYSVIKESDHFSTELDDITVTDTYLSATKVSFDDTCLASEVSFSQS
Method in brief: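 Intracellular calcium fluorescence, read kinetically every second over 3 min, reports TRH-evoked signalling in HEK293 cells carrying TRHR. Test compounds were added 5 min ahead of a 1 nM TRH challenge.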

[6] = target: Thyrotropin-releasing hormone receptor (Homo sapiens) (UniProt P34981); assay: qHTS assay to identify small molecule agonists of the thyrotropin-releasing hormone receptor (TRHR) signaling pathway (AID 1346891; calls by dose curve; note: series mostly up to about 58 µM)
Method in brief: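 Agonist-mode intracellular calcium readout: kinetic fluorescence over 3 min at 1 s intervals after compound addition to TRHR-HEK293 cells (18 h seeded, 2 h dye-loaded at 37 C). Fifteen concentrations, triplicates.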

[7] = Human pregnane X receptor (PXR) small molecule agonists, qHTS cell viability counter screen (AID 1346977); note: nearly all actives have a fitted effect of over 50% in size
Method in brief: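 Same-well viability read: CellTiter-Fluor added after 23 hr compound exposure, fluorescence measured 1 hr later. Cells were PXR-Luc HepG2 seeded at 2,000/well in 5% charcoal-stripped FBS medium, rested 5 hr before dosing at 37 C.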

[8] = Caspase-3/7 induction in HepG2 cells by small molecules, qHTS assay (AID 1346978); note: nearly all actives have a fitted effect of over 15% in size
Method in brief: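 Wild-type HepG2 cells (2,000/well) were settled 5 h at 37 C, 5% CO2, then exposed to compounds in DMSO for 17 h. Caspase-3/7 activity was read by luminescence 30 min after adding Caspase-Glo 3/7 reagent at room temperature.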

[9] = Caspase-3/7 induction in CHO-K1 cells by small molecules, qHTS cell viability counter screen (AID 1346979); note: nearly all actives have a fitted effect of over 35% in size
Method in brief: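 Cytotoxicity counter screen: CellTiter-Fluor added to compound-treated wild-type CHO-K1 cells at 16 h (37C, 5% CO2), fluorescence measured 1 h later; same wells as caspase-3/7 measurement.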

[10] = Caspase-3/7 induction in CHO-K1 cells by small molecules, qHTS assay (AID 1346980); note: nearly all actives have a fitted effect of over 15% in size
Method in brief: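 Wild-type cells were seeded at 1,500 per well and settled 5 hr at 37 C, 5% CO2, then exposed to DMSO-dissolved compounds for 17 hr. Caspase-Glo 3/7 reagent was added, and luminescence was read after 30min at room temperature.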

[11] = Caspase-3/7 induction in HepG2 cells by small molecules, qHTS cell viability counter screen (AID 1346981); note: series mostly up to about 92 µM; nearly all actives have a fitted effect of over 30% in size
Method in brief: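 HepG2, WT, 2,000 cells/well; 5 hr pre-incubation 37 C/5% CO2; compound pin-transferred from DMSO; 16 hr exposure; CellTiter-Fluor, 1 hr; fluorescence read.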

[12] = target: Nuclear receptor subfamily 1 group I member 2 (Homo sapiens) (UniProt O75469); assay: Human pregnane X receptor (PXR) small molecule agonists, qHTS assay (AID 1346982); note: nearly all actives have a fitted effect of over 35% in size
Nuclear receptor subfamily 1 group I member 2 (Homo sapiens), sequence (O75469 whole entry, looked up): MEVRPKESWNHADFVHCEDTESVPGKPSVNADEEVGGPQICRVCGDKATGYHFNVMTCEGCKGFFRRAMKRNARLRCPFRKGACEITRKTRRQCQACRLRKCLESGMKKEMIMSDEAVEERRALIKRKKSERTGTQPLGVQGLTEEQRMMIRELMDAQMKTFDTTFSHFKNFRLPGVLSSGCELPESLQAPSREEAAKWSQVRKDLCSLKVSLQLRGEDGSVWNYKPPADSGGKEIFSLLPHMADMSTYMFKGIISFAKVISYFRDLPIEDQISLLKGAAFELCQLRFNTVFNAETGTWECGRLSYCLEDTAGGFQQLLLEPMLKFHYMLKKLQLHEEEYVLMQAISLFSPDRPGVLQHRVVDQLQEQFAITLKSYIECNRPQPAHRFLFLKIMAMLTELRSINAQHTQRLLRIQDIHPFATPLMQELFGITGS
Method in brief: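 Luciferase signal from ONE-Glo (30 min, room temperature) measured activation of hPXR-driven CYP3A4 reporter expression in PXR-Luc HepG2 cells treated with compounds for 24 hr at 37 C.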

[13] = target: Cytochrome P450 2D6 (Homo sapiens) (UniProt P10635); assay: Cytochrome P450 Family 2 Subfamily D Member 6 (CYP2D6) small molecule antagonists: luciferase reporter qHTS assay (AID 1671196); note: series mostly up to about 120 µM; nearly all actives have a fitted effect of over 50% in size
Cytochrome P450 2D6 (Homo sapiens), sequence (P10635 whole entry, looked up): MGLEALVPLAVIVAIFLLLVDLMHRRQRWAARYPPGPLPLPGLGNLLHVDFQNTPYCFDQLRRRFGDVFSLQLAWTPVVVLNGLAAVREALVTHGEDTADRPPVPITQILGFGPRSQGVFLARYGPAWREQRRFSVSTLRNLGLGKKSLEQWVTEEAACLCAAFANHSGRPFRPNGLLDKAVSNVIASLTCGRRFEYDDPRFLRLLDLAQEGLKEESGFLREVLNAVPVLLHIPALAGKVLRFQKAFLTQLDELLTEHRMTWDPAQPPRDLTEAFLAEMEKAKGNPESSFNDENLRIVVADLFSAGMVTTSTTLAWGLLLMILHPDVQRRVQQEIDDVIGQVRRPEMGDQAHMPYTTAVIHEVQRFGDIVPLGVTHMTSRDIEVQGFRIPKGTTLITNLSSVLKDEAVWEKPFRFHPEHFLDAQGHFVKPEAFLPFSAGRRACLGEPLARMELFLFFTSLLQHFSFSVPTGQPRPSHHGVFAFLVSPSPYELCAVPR
Method in brief: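 Read-out is luminescence from luciferin formed by CYP2D6 turnover of a proluciferin substrate, recorded as relative luminescence units. Reactions ran 1 h at room temperature after NADPH regeneration solution was added.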

[14] = target: Voltage-gated inwardly rectifying potassium channel KCNH2 (Homo sapiens) (UniProt Q12809); assay: Human Ether-a-go-go-Related Gene (hERG) channel small molecule antagonists: fluorescence cell-based qHTS assay (AID 1671200); note: series mostly up to about 77 µM; nearly all actives have a fitted effect of over 50% in size
Voltage-gated inwardly rectifying potassium channel KCNH2 (Homo sapiens), sequence (Q12809 whole entry, looked up): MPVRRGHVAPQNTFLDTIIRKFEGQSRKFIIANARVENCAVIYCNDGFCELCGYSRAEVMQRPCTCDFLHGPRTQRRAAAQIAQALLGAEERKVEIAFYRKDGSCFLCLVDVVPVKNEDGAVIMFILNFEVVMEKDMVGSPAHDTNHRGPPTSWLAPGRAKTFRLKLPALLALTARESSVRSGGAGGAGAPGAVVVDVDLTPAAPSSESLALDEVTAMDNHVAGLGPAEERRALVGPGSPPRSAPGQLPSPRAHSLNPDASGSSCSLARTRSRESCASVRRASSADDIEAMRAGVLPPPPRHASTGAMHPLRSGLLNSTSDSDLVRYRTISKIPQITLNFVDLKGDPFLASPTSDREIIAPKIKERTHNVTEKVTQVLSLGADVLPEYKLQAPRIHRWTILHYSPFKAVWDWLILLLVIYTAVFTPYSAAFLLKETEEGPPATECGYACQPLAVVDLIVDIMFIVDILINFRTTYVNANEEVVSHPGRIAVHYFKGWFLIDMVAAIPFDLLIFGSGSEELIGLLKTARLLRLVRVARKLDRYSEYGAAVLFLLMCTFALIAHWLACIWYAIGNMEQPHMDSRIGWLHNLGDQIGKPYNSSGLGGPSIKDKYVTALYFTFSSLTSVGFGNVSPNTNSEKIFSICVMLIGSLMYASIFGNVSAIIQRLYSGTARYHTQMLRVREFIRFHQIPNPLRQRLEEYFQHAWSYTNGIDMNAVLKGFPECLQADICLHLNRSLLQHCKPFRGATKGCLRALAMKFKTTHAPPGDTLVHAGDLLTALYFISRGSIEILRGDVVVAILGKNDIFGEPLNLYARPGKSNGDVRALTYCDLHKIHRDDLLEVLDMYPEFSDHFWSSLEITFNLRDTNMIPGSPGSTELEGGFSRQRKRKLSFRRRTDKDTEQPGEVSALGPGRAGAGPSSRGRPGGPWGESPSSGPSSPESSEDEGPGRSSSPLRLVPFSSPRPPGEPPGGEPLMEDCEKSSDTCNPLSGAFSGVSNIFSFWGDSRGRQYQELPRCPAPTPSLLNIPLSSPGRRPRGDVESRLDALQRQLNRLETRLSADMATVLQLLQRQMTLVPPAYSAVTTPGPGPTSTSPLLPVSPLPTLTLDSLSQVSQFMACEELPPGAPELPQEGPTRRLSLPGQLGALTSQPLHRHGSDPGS
Method in brief: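 Thallium flux as potassium surrogate: FluxOR II dye loaded 1 h at room temperature into hERG-expressing U2OS cells, then stimulus buffer added after 10 min. Kinetic 480 nm excitation/540 nm emission read, 2 min.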

[15] = target: Cytochrome P450 2C19 (Homo sapiens) (UniProt P33261); assay: Cytochrome P450 Family 2 Subfamily C Member 19 (CYP2C19) small molecule antagonists: luciferase reporter qHTS assay (AID 1671197); note: nearly all actives have a fitted effect of over 65% in size; note: potency is the fitted concentration of half-maximal effect
Cytochrome P450 2C19 (Homo sapiens), sequence (P33261 whole entry, looked up): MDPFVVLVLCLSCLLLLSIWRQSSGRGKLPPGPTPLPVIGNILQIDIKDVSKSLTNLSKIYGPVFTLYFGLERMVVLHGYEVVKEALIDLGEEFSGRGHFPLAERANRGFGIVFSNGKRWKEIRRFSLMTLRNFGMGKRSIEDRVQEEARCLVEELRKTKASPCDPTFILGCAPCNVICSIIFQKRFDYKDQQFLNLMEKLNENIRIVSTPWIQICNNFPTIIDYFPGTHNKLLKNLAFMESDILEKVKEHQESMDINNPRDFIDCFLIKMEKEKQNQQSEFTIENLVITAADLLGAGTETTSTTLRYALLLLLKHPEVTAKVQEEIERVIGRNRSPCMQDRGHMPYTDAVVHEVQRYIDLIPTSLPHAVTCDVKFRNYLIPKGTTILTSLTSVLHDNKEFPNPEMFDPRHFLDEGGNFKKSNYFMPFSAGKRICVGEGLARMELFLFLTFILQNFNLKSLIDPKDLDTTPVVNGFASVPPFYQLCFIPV
Method in brief: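 Inhibition of CYP2C19 was scored from loss of luminescence in a P450-Glo proluciferin substrate assay, NADPH-started and run 1 h at 37C, with ketoconazole as positive control.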

[16] = target: Cytochrome P450 2C9 (Homo sapiens) (UniProt P11712); assay: Cytochrome P450 Family 2 Subfamily C Member 9 (CYP2C9) small molecule antagonists: luciferase reporter qHTS assay (AID 1671198)
Cytochrome P450 2C9 (Homo sapiens), sequence (P11712 whole entry, looked up): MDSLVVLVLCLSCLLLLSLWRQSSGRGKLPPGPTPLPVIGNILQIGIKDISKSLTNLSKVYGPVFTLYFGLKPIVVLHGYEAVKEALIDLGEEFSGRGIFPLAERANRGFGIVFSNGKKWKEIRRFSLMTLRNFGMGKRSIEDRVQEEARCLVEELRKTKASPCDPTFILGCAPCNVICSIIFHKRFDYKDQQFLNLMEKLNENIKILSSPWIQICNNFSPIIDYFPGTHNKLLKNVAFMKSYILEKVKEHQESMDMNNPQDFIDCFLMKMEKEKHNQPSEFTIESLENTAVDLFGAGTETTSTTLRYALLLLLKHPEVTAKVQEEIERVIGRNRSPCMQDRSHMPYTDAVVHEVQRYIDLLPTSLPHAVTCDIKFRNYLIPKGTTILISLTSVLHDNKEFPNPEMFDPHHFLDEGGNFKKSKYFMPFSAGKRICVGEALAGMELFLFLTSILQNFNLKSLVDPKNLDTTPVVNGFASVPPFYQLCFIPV
Method in brief: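 CYP2C9 activity was measured with a P450-Glo proluciferin substrate. Enzyme–substrate mix was held with compound for 10 min at room temperature, then NADPH regeneration solution was added for 1 h at 37C. Luciferin product was read as luminescence.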

[17] = target: Cytochrome P450 1A2 (Homo sapiens) (UniProt P05177); assay: Cytochrome P450 Family 1 Subfamily A Member 2 (CYP1A2) small molecule antagonists: luciferase reporter qHTS assay (AID 1671199)
Cytochrome P450 1A2 (Homo sapiens), sequence (P05177 whole entry, looked up): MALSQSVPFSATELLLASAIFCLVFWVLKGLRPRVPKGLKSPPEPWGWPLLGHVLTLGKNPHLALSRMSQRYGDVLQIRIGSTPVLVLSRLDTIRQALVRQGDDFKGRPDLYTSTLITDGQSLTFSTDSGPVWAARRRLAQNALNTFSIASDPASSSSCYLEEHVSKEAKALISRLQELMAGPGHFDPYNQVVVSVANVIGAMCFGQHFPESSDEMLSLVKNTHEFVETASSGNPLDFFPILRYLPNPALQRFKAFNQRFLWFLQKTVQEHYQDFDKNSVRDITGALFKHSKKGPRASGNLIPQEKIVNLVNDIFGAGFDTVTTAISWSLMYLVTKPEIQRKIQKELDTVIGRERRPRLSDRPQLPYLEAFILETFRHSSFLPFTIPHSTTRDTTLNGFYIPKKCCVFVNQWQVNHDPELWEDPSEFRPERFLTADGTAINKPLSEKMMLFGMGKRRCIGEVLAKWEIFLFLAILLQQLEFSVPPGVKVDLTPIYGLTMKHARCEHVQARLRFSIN
Method in brief: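 P450-Glo CYP1A2, 1536-well qHTS: enzyme/proluciferin substrate + cpd (DMSO), 10 min RT; NADPH regen, 1 h RT; detection reagent, 20 min; luminescence, RLU.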

Measured: Potency

Cc1ccc2n[nH]nc2c1
not listed: [15] | [16] | [17]
inactive: all other assays above

Cc1ccc(C2OC[C@@H]3OC(c4ccc(C)cc4)O[C@H]([C@H](O)CO)[C@@H]3O2)cc1 (stereo partly drawn)
active: [15] 6.33 µM
inactive: all other assays above

C1=CCCC1
not listed: [13]
inactive: all other assays above

CC1(C)[C@H](C(=O)OCc2cccc(Oc3ccccc3)c2)[C@@H]1C=C(Cl)Cl
not listed: [9]
inactive: all other assays above

C/C=C/C(=O)C1=C(C)C=CCC1(C)C
not listed: [14] | [16]
inactive: all other assays above

NCc1ccco1
not listed: [13] | [16]
inactive: all other assays above

O=C1CCC(=O)N1
not listed: [14] | [16]
inactive: all other assays above
